Pf Dd2 growth – Plasmodium falciparum Dd2 growth inhibition. actives 4.3% (n = 120,000). P. falciparum Dd2 growth, SYBR Green, 72 h. Potency, µM (doses to about 28.9 µM), most hits filed as inhibitors; active means well fitted inhibition curve with a large enough effect; further: nearly all actives have a fitted effect of over 65% in size
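Readout: SYBR Green fluorescence, 485 nm excitation, 535 nm emission, after ~16 h lysis at 37C. Before that, Dd2-infected red cells (2.5% hematocrit) grew 72 h with compound, 29 uM top final concentration.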
Hits are given with their value; 0 = inactive; [ ] = another dose, or the depositor's remark. The full list was thinned out, with hits kept by preference.

SMILES	Pf Dd2 growth
COc1cccc(CN2CCC3(COc4ccccc4C(=O)N3)C2)c1 (stereo unspecified)	0
CCOC(=O)c1ccc2nc(C)cc(Nc3cccc(C(=O)O)c3)c2c1	0
CCOC(=O)c1[nH]c2c(c1Cc1ccccc1OC)C(=O)CC(c1ccccc1)C2 (stereo unspecified)	11µM
Cc1nn2c(c1-c1ccnn1C(C)C)N(C(=O)COc1ccccc1C(N)=O)CCC2	0
COc1ccccc1N1CCN(C(=O)c2cc3c(s2)-c2ccccc2OC3)CC1	0
O=C1NCCCCCCN(C(=O)c2ccsc2)[C@H]2C[C@H](c3nc(-c4cnccn4)no3)C[C@@H]12	0
Cn1nc(OC(C)(C)C(=O)NCCc2ccccc2)c2cc(CN3CCCC3)ccc21	0
CCCc1ncncc1C(=O)N[C@H]1CN(S(C)(=O)=O)C[C@@H]1C(C)C	0
COc1ccccc1C(=O)NC1CCN(c2cc(-c3ccc(F)cc3)[nH]n2)C1 (stereo unspecified)	0
O=C1NC2(CCN(Cc3ccsc3)CC2)Oc2ccccc21	0
C[C@]1(O)CCN(C(=O)Cc2nc(-c3ccncc3)n[nH]2)C[C@@H]1O	0
CS(=O)(=O)c1cnc(NCCCc2ccccn2)nc1C1CCCNC1 (stereo unspecified)	0
CC(NC(=O)C1CCN(C(=O)c2ncn3c2COC(c2ccccc2)C3)CC1)c1ccc(F)cc1 (stereo unspecified)	0
CCn1ccc(C(=O)N2CC(C(=O)NCCc3ccncc3)C3(CCOCC3)C2)n1 (stereo unspecified)	0
COc1ccc(OC)c(CN2CCNc3cc(Nc4ccccc4)ncc3C2)c1	3.5µM
CCc1c(C)c2ccc3c(c2oc1=O)CN(Cc1ccccc1)CO3	1µM
CC1CCCCN1C(=O)CN1CCSc2ccccc21 (stereo unspecified)	0
CCNC(=O)[C@@H]1C[C@H](NC(=O)c2scnc2C)CN1Cc1nc(C)no1	0
CC(C)NC(=O)C[C@@H]1C[C@H]2O[C@H](CNCc3cnccc3Cl)[C@@H](O)[C@H]2O1	0
CCn1cc(C(=O)N2C[C@H](c3cccc(OC)c3)[C@@H]3[C@H]2C2CCN3CC2)cn1	0
CCOCCOC1CCN(C(=O)Nc2cccc(C)c2)CC1	0
CC(=O)Nc1ccc(C(=O)N2CCC3(CC2)N=C(c2cccc(Br)c2)NO3)cc1	11µM
Cc1ccc(S(=O)(=O)c2cn(Cc3ccc(F)cc3)c3cc(F)c(F)cc3c2=O)cc1	0
Cc1cccc(-c2nocc2CCC(=O)NCc2cccs2)c1	0
O=C1NC2(CCN(Cc3ccc(F)cc3)CC2)Oc2ccccc21	10µM
SMILES	Pf Dd2 growth
C[S+](=O)([O-])Nc1cccc(N2C[C@@H]3C(C(=O)NC4CCOCC4)=NO[C@@H]3C2)c1	0
COCCNc1nc(C)nc2c1CCN(Cc1ccccc1C#N)CC2	0
CCCN(CC1CCOC1)S(=O)(=O)c1cc(F)cc(F)c1 (stereo unspecified)	0[5.79 µM]
CC(C)c1noc(CC2CCN(C(=O)c3ccccn3)CC2)n1	0
COc1cc(=O)n2c(c1C(=O)Nc1cccc(Cl)c1F)CCCC2	0
CCCS(=O)(=O)N1CCCC1c1noc(CCC(=O)N2CCN(C)CC2)n1 (stereo unspecified)	0
CCc1cc2c(-c3ccccc3)cc(=O)oc2c2c1OCN(Cc1ccc(F)cc1)C2	3.5µM
COc1cc(OC)c(-c2c(-c3ccccc3)ncn2CCF)cc1OC	10µM
CC1(C)NC(=O)N(CC(=O)N[C@@H]2COCC[C@H]2Oc2ccc(C#N)cc2)C1=O	0
CN(CC1CCCCC1)C1CCc2nn(C)c(=O)n2CC1 (stereo unspecified)	0
O=C(NCc1ccc(F)cc1)c1cc(C2CC2)nc2onc(C3CCNCC3)c12	10µM
COCCNC(=O)c1cc(C2CC2)nc2onc(C3CCNC3)c12 (stereo unspecified)	0
COc1ccc(-n2nc3n(c2=O)CCN(CC2CCCCC2)C3)cc1	0
COc1cc2nc(Nc3cccc(C)c3)nc(N)c2cc1OC	2.51µM
O=C(CC1CCCC1)N1CCC(N2C(=O)C(O)C23CCCCC3)CC1 (stereo unspecified)	0
CCOC(=O)c1ccc(Nc2nc(N)c3cc(OC)c(OC)cc3n2)cc1	1.26µM
CCOc1ccc(OCC)c(NC(=O)C2CCCN(S(=O)(=O)c3cc(Br)cc4c3N(C(=O)CC)CC4)C2)c1 (stereo unspecified)	7.9µM
C[S+](=O)([O-])N1CC2ON=C(C(=O)N3CCOCC3)C2C1 (stereo unspecified)	0
CN(C)c1ccc(CN2CCC3(C2)NC(=O)c2ccccc2O3)cc1 (stereo unspecified)	0
O=C(c1ccc2cc[nH]c2c1)N1CCC(Cc2nncn2CC2CC2)C1 (stereo unspecified)	0
C=CCNC(=O)c1cn2c(n1)CN(C(=O)OC)CC2	0
CN(C)c1nccnc1OC1CCN(C(=O)c2ccn[nH]2)C1 (stereo unspecified)	0
Cc1c(C(=O)Nc2ccccc2Br)oc2ccc(S(=O)(=O)N3CCOCC3)cc12	0
COc1ccc(-c2ccccc2NC(=O)C2CCCN(Cc3cccc(F)c3F)C2)cc1 (stereo unspecified)	0
Cc1ccc(-c2nc(CN3C(=O)CN=C(c4ccccc4Cl)c4cc(Cl)ccc43)c(C)o2)cc1	11µM
SMILES	Pf Dd2 growth
Cc1cccc(-c2nocc2CCC(=O)NC2CCN(Cc3ccccc3)CC2)c1	0
c1ccc(C2=NOC3(CCN(C4COC4)CC3)C2)cc1	0
CC[C@@H]1[C@@H](NC(=O)C2(c3ccc(S(C)(=O)=O)cc3)CCC2)[C@@H]2CCO[C@H]12	8.9µM
CC[C@H]1CN2CC[C@H]1C[C@@H]2CNCc1ccc(OC)cc1	8.9µM
Cc1ccc(C2=NC3(CCN(C(=O)Cc4ccc(F)cc4)CC3)ON2)cc1	0
Cc1cc(C)nc(N2C[C@H]3OC(=O)N(CCc4ccc(F)cc4)[C@H]3C2)n1	0
Cc1c(CC(=O)NC2CCOC2=O)c2c(n1Cc1ccccc1F)CCCC2=O (stereo unspecified)	0
CO[C@H]1C(=O)N(C2CCN(Cc3ccc(C)s3)CC2)[C@H]1c1ccncc1	0
COc1ccc(OC)c(CN2CCNc3cnc(Nc4cccnc4)cc3C2)c1	0
O=S(=O)(c1ccccc1)c1nc(-c2cccs2)oc1SCc1ccc(F)cc1	0
COc1cc(SC)ccc1C(=O)N[C@H]1CCN2C(=O)[C@@H](CC(=O)O)NC(=O)[C@@H]2C1	0
CCN(C(=O)CSc1nc2ccccc2[nH]1)c1ccccc1	0[5.79 µM]
O=C(CSc1ccccn1)NCc1cccnc1N1CCOCC1	0
COC(=O)N1CCCCC(NC(=O)CCCc2nc(-c3ccccc3C)no2)C1 (stereo unspecified)	0
Cc1ccc(F)cc1CN1CCOc2cc([S+](N)(=O)[O-])ccc2C1	0
CCCOC(=O)N1CCCC(C(=O)Nc2ccccc2-c2ccc(OC)cc2)C1 (stereo unspecified)	0
CCCC(=O)N1CCC(O)(c2ccccc2)[C@H](N2CCCC2)C1 (stereo partly specified)	0[5.79 µM]
Cc1nc(-c2cccs2)cc([C@H]2CN3CC[C@H]2C[C@@H]3COC(=O)NC2CCCCC2)n1	0
O=C(C1CCCCC1)N1[C@H]2CC[C@@H]1c1cnc(-c3ccc(F)cc3)nc1C2	0
O=C1NC2(CCCN(Cc3ccncc3)C2)Oc2ccccc21 (stereo unspecified)	0
Cc1ncccc1C(=O)N1[C@H]2CC[C@@H]1c1cnc(-c3ccc(F)cc3)nc1C2	0
COc1cccc(-c2ccc(NC(=O)C3CCCN(Cc4cc(C(C)C)n[nH]4)C3)cc2)c1 (stereo unspecified)	11.2µM

Bioassay records deposited in PubChem BioAssay by National Center for Advancing Translational Sciences (NCATS).
